# Rows were chosen to be rich in hits. Some 3.4% of all compounds tested hit in one or more screens of this group.
# esBAF inh: inhibitors of esBAF chromatin remodeling in mouse ES cells; Bmi1-luciferase knock-in reporter, 24 h; 100% = twice the neutral-well signal; hit rate 2% among 350,000; reporter increase, % at 12.5 µM; in the data active means activation above about 40%; inconclusive means no clear call, values can overlap the other calls;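 further: 0% = median of the plate's neutral control wells and 100% = double that signal; a rise in the Bmi1 reporter signal indicates esBAF inhibition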
# Vif imaging: inhibitors of HIV Vif | HEK293T cells, Vif self-association by quenched fluorescence, imaging, 24 h | inhibition, % at 7.49 µM | hit rate 0.35% among 340,000 | AID 602346; in the data active means inhibition above about 50%, passing the limit was not always enough; inconclusive means no clear call, values can overlap the other calls; inactive means below about 31%
# HSF1 inhib: HSF1 inhibition; NIH3T3-HGL HSE-luciferase, MG132-induced, luminescence 8 h; hits give low values; activity change, negative = inhibition, % at 7.5 µM (by protocol); hit rate 0.77% among 300,000; AID 2098;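 active means more than half of replicate wells show activity change below -50%, luminescence cut by over half; inconclusive means some wells, but at most half, below -50%; inactive means no replicate well below -50%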;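 further: luciferase reports HSF-1 transcriptional activity via heat shock element; 0% = median of DMSO wells and -100% = zero luminescence signal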
# HSF1 activator: increases HSF-1 driven luciferase reporter signal | NIH3T3-HGL HSF-1 luciferase reporter, MG132, 8 h; 100% = twice DMSO control signal | activation, % at 9 µM | hit rate 1.7% among 300,000 | AID 504408;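 active means mean replicate activation of at least 50% with a set share of replicates each reaching 50%; inconclusive means only one of those two conditions met; inactive means mean below 50% and too few replicates reaching it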;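 further: 0% = median of the neutral control wells and 100% = twice that signal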
# * hit, by the source's call; ? = inconclusive; / = no result shown.
SMILES,esBAF inh,Vif imaging,HSF1 inhib,HSF1 activator
CC(=O)N(C)C[C@@H]1Oc2ncc(C#Cc3ccccn3)cc2C(=O)N([C@@H](C)CO)C[C@H]1C,-12,/,/,/
N#C/C(=N\Nc1ccccc1[N+](=O)[O-])C(=N)N1CCCCC1,51*,1,35,64*
C[C@H](CO)N1C[C@H](C)[C@@H](CN(C)C(=O)C2CCCCC2)OCCCC[C@H](C)Oc2ccc(NC(=O)CCCN(C)C)cc2C1=O,4,/,/,/
CCCNC(=O)N1[C@H](C#N)[C@H](c2ccc(-c3ccc(C(=O)N(C)C)cc3)cc2)[C@@H]1CO,-3,/,/,/
C[C@@H]1CN([C@H](C)CO)C(=O)c2cc(C#Cc3ccccc3F)cnc2O[C@@H]1CN(C)C(=O)c1ccc2c(c1)OCO2,3,/,/,/
CCCNC(=O)Nc1ccc2c(c1)C(=O)N(C)C[C@H](OC)[C@@H](C)CN(Cc1ccc(-c3ccccn3)cc1)[C@H](C)CO2,42*,/,/,/
CC(C)(C)C(=O)N/C(N)=N/c1nc2ccccc2o1,15,-4,15,52*
O=c1c2ccccc2oc2cc(Br)ccc12,71*,6,/,/
O=C(NCCc1ccccc1)c1ccc(-n2cnnn2)cc1,48*,/,9,8
O=C1Nc2ccccc2/C1=C/c1cnc(-c2ccccc2)[nH]1,?,2,35,64*
CN(C[C@@H]1[C@H](c2ccccc2)[C@H](CO)N1C(=O)C1CC1)C(=O)c1ccccn1,0,/,/,/
COc1ccc(CN(C)C[C@H]2Oc3ccc(NS(=O)(=O)c4c(C)noc4C)cc3C(=O)N([C@@H](C)CO)C[C@@H]2C)cc1,1,/,/,/
Cc1nc(SCCc2ccccc2)[nH]c(=O)c1C,50*,0,9,7
O=[N+]([O-])c1ccc2nc(N3CCCC3)sc2c1,79*,4,12,38
C[C@@H]1CN([C@@H](C)CO)C(=O)c2cc(NC(=O)CCC(F)(F)F)ccc2O[C@@H](C)CCCCO[C@@H]1CN(C)C(=O)Nc1ccc2c(c1)OCO2,0,/,/,/
C[C@@H]1CCCCO[C@H](CN(C)CC2CCCCC2)[C@H](C)CN([C@@H](C)CO)C(=O)c2cc(NS(=O)(=O)c3cn(C)cn3)ccc2O1,3,/,/,/
CO[C@@H]1CN(C)C(=O)c2cc(NC(=O)C3CC3)ccc2OC[C@@H](C)N(C(=O)c2ccccn2)C[C@@H]1C,1,/,/,/
O=S(=O)(/N=C(/Nc1cccc2ccccc12)c1ccccc1)c1ccc(F)cc1,5,3,8,52*
Clc1ccc(Cc2noc(-c3cccs3)n2)cc1,63*,3,37,48
C=CSc1sc(Cl)c(N2CCOCC2)c1[N+](=O)[O-],/,-2,8,3
COC1=C/C(=C/c2c(O)c(C#N)c3ccccn23)C=CC1=O,55*,?,-6,-17
COCC(=O)N(C)C[C@@H]1Oc2ncc(-c3ccccc3C)cc2C(=O)N([C@H](C)CO)C[C@@H]1C,5,/,/,/
CC(C)CN(C(=O)c1cccc([N+](=O)[O-])c1)c1c(N)n(CC(C)C)c(=O)[nH]c1=O,3,56*,-6,6
O=C(Nc1ccc(Cl)cc1)Nc1ccc2c(c1)OCO2,60*,-5,17,14
Cc1noc(C)c1S(=O)(=O)Nc1ccc2c(c1)C(=O)N([C@H](C)CO)C[C@H](C)[C@H](CN(C)S(=O)(=O)c1cccs1)OCCCC[C@H](C)O2,10,/,/,/
SMILES,esBAF inh,Vif imaging,HSF1 inhib,HSF1 activator
CCn1c(/C=C/c2c[nH]c3ccccc23)nc2ccccc2c1=O,/,1,32,81*
Cc1cnc(C(=O)OCC(=O)c2c[nH]c3ccccc23)cn1,-4,3,/,/
O=C(C[C@@H]1CC[C@H](NC(=O)c2ccncc2)[C@H](CO)O1)NCCc1ccncc1,-6,/,/,/
COc1cccc2cc(C(=O)Nc3ccccc3C)/c(=N/NS(=O)(=O)c3ccccc3)oc12,3,-7,3,7
C(=N\Nc1nc(-c2ccccc2)cs1)/c1cccnc1,63*,-10,2,23
COc1cc(/C=N/NC(=O)c2ccc(Cl)cc2)ccc1OCC(=O)N1CC(C)OC(C)C1 (configuration not stated),6,-6,13,56*
COc1ccccc1Nc1nc2c(C)cccc2cc1C#N,1,7,-5,9
Cc1ccc(NC(=O)C2C3C=CC(O3)C2C(=O)O)cc1C (configuration not stated),5,1,6,25
Cn1ncc(Cl)c1C(=O)Nc1ccc2c(c1)OCO2,17,-3,-5,-6
CC(C)(C)c1ccc(/C=N/Nc2ccc(C(=O)O)cc2)cc1,/,-7,-86*,-87
Cc1ccc(NC(=O)CSC2=C(C#N)C(c3ccc4c(c3)OCO4)CC(=O)N2)cc1C (configuration not stated),-3,-4,18,14
O=C(COc1ccc(Cl)cc1Cl)NC1CC1,/,1,/,/
Cc1cc(-c2nnc(CCC(=O)N(CC3CCC3)CC3CCCO3)o2)no1 (configuration not stated),47*,7,7,7
CC(=O)c1ccc(N2CCN(C(=O)c3ccc(Cn4c(=S)[nH]c5ccc(N6CCOCC6)cc5c4=O)cc3)CC2)cc1,61*,-12,4,2
CC(=O)Nc1ccc(CN2CCC(CO)(CCOc3ccccc3)CC2)cc1,4,-1,-56*,-62
C[C@H](CO)N1C[C@H](C)[C@@H](CN(C)S(=O)(=O)c2cn(C)cn2)Oc2ccc(NC(=O)Nc3ccc(C(F)(F)F)cc3)cc2CC1=O,-4,/,/,/
CC(=O)N1[C@H](C(=O)NCc2ccccc2F)[C@@H](CO)[C@@H]2Cn3c(cccc3=O)[C@@H]21,-4,/,/,/
CCC(=O)N[C@H]1CC[C@@H](CC(=O)NCC2CCCCC2)O[C@H]1CO,-5,/,/,/
COc1cccc(NC(=O)N(C)C[C@H]2Oc3cc(-c4ccccc4OC)ccc3S(=O)(=O)N([C@@H](C)CO)C[C@H]2C)c1,2,/,/,/
CCOC(=O)c1sc(NC(=O)c2ccc3nc[nH]c3c2)nc1C,53*,6,16,19
O=C1Nc2ccccc2/C1=C/c1cccnc1,/,-9,-2,-1
Cc1ccc(N2CSC3=C(C#N)C(c4cccs4)CC(=O)N3C2)cc1 (configuration not stated),54*,0,17,11
Cc1ccc(Cc2c(C)nc3nc(SCC(=O)NCCCN4CCCCCC4)nn3c2C)cc1,/,/,0,-1
CCC(=O)N[C@@H]1CC[C@H](CCn2cc(C3CC3)nn2)O[C@@H]1CO,-5,/,/,/
Cc1ccc(S(=O)(=O)N(C)C)cc1NC(=O)COC(=O)/C=C/c1ccc2ccccc2n1,/,-3,52,76*
SMILES,esBAF inh,Vif imaging,HSF1 inhib,HSF1 activator
N/C(=N\OC(=O)c1cccc([N+](=O)[O-])c1)c1ccccn1,/,-3,19,38
O=C1Nc2ccccc2/C1=C/C(=O)c1cccs1,-13,6,-65*,-71
S=C(Nc1ccc(Cl)cc1)NC1CCCCC1,33,-3,10,28
COc1ccc(NC(=O)Nc2cccc3c2O[C@H](CN(C)C(=O)Nc2cccc4ccccc24)[C@@H](C)CN([C@@H](C)CO)C3=O)cc1,12,/,/,/
c1ccc2oc(-c3csc(NCC4CCCO4)n3)cc2c1 (configuration not stated),/,-5,35,52*
N=C1C(c2nc3ccccc3s2)=C(O)CN1Cc1ccccc1,48*,24,10,42
CS(=O)(=O)Nc1ccc2[nH]c(=O)[nH]c2c1,/,1,1,2

# Screening results as filed in PubChem.
